FLuc inh-1: Photinus pyralis luciferase inhibition. Potency, µM (doses to about 115 µM), usual class: inhibitors. purified P. pyralis luciferase, luminescence, biochemical. P08659. 76,000 compounds, 2.5% hits; further: on the % scale 0 is the no-effect control and ±100 the full control effect; nearly all actives have a fitted effect of over 65% in size
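FLuc 10nM, D-luciferin 10uM, ATP 10uM, Mg acetate 10mM, Tris acetate pH 7.5, Tween/BSA; cpd qHTS; enzyme added last; CCD luminescence.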
NPR1 antag: blocks ANP-stimulated signaling of human Npr1 receptor | Potency, µM (top dose mostly 46.3 µM), for inactives: top-dose activity change, negative = inhibition, usual class: inhibitors | 76,000 compounds, 1.6% hits | P16066 | HEK293 hNpr1 GloSensor cGMP, ANP-stimulated luminescence; calls by dose curve; further: on the % scale 0 is the no-effect control and ±100 the full control effect; nearly all actives have a fitted effect of over 60% in size
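Compound pre-incubated 30 min at room temperature on GloSensor-loaded HEK293 cells stably carrying hNpr1 and the pGS-40F cGMP biosensor. Stimulation uses hNppA at 0.1 nM final; luminescence is taken at baseline and 20 min post-agonist.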
3T3 cytotox: cytotoxic compounds in NIH 3T3 cells | NIH 3T3 viability, CellTiter-Glo ATP luminescence, 48-72 h | Potency, µM (titrated, usually from 96.7 µM), for the others: top-dose activity change, negative = cytotoxicity, most hits filed as inhibitors | 94,000 compounds, 4.3% hits | AID 1345082; further: on the % scale 0 is the no-effect control and ±100 the full control effect; nearly all actives have a fitted effect of over 55% in size
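Luminescent ATP readout (CellTiter-Glo, 10 min RT) after 48 or 72 hr compound exposure of NIH 3T3 cells seeded at 400 cells/well in 1536-well format; quantitative HTS.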
HEK cytotox: cytotoxic compounds in HEK 293 cells | HEK 293 viability, ATP luminescence (CellTiter-Glo), 48-72 h | Potency, µM (top dose mostly 115 µM), for inactives: at the top dose activity change, negative = cytotoxicity, usual class: inhibitors | 94,000 compounds, 6.6% hits; further: on the % scale 0 is the no-effect control and ±100 the full control effect; nearly all actives have a fitted effect of over 60% in size
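HEK 293 cells seeded at 250 cells/well were exposed to compound for 48 or 72 hr at 37 degree Celsius. Viability taken as ATP content by CellTiter-Glo luminescence.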
FLuc SDR no ATP: stabilizes firefly luciferase without ATP | Potency, µM (titrated, usually from 32.7 µM), for inactives: top-dose activation (signal gain), hits mostly activators | Purified FLuc-C-HiBiT, Nano-Glo HiBiT luminescence, no ATP | shares compounds with FLuc inh-1 | 1,300 compounds, 7.8% hits; further: nearly all actives have a fitted effect of over 55% in size
FLuc SDR ATP: firefly luciferase binding stabilization, ATP added | shares compounds with FLuc inh-1 | Potency, µM (highest dose often 32.7 µM), for the others: at the top dose activation (gain of signal), most hits filed as activators | AID 1963319 | purified FLuc-C-HiBiT + ATP, HiBiT complementation luminescence | 1,300 compounds, 8.7% hits;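 further: signal reports ligand binding via conformational change of the enzyme rather than luciferase catalysis; % of control where 0% means no effect; nearly all actives have a fitted effect of over 55% in size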
FLuc inh-2: blocks firefly luciferase enzymatic activity; shares compounds with FLuc inh-1; purified FLuc-C-HiBiT enzyme, luciferin luminescence; Potency, µM (top dose mostly 32.7 µM), for inactives: at the top dose activity change, negative = inhibition, actives largely listed as inhibitors; 1,300 compounds, 42% hits; further: on the % scale 0 is the no-effect control and ±100 the full control effect; nearly all actives have a fitted effect of over 70% in size
The depositor's hits bear a star; i = inactive; ? = inconclusive; nt = no result given; [ ] = remark or other dose. In the library only some 11% were active in any assay of this set; here they are far more common. Unless noted, the call rests on the fitted dose curve; in most records, active means well fitted curve in the direction sought with a large enough effect; inconclusive means small, poorly fitted or top-dose-only effect, or another doubt; inactive means no such curve, though single readings can be large; an effect the other way counts as inactive or inconclusive. Potency means the concentration at half of the fitted maximal effect.

SMILES	FLuc inh-1	NPR1 antag	3T3 cytotox	HEK cytotox	FLuc SDR no ATP	FLuc SDR ATP	FLuc inh-2
CCOc1ccccc1NC(=O)Nc1cccc(-c2ccc(N3CCOCC3)nn2)c1	2.8µM*	-25%	?	25µM*	28%	?	3.9µM*
O=C1Cc2c(-c3cccc4ccccc34)n[nH]c2CN1CCOc1ccccc1	10µM*	?	45µM*	45µM*	7%[49.3 µM]	10%[49.3 µM]	?
O=C(O)c1ccc(-c2noc(-c3ccccc3Cl)n2)cc1	nt	nt	nt	nt	30%	1.6µM*	1.1µM*
COc1cccc(C(=O)N(C)C(C)c2cccs2)c1 (stereo not drawn)	i	-7%[70.6 µM]	-20%[138 µM]	-19%[172 µM]	nt	nt	nt
Cc1cnc(-c2cccnc2)n1CC1CCN(C(=O)C2CCC2)C1 (stereo not drawn)	nt	nt	-19%	-4%	nt	nt	nt
COCCN1C(=O)c2ccccc2C(C(=O)N2CCN(c3ccccc3)CC2)C12CCCC2 (stereo not drawn)	i	1%	-5%	?	nt	nt	nt
CC(=O)Nc1cc(-c2nc3ccccc3s2)ccc1C	nt	nt	nt	nt	29%	20%	?
O=C1CC2(CCN(C(=O)C3CCCN3C(=O)c3ccccc3)CC2)Oc2ccccc2N1 (stereo not drawn)	nt	nt	-4%	0%	nt	nt	nt
COc1ccc(NC(=O)C2CCN(C(=O)c3ncn4c3COC(c3ccccc3)C4)CC2)cc1OC (stereo not drawn)	5.6µM*	-2%	0%	12%	13%	?	3.5µM*
CCc1ccc2nc(N3CCC(C(=O)O)CC3)sc2c1	nt	nt	nt	nt	2.5µM*	0.07µM*	0.035µM*
CN1CCCCCCN(C(=O)Nc2ccc3c(c2)OCCO3)CCC1=O	4.5µM*	-29%	-11%	-1%	29%	?	9.9µM*
COc1ccc2oc(=O)c(C(=O)Nc3cccc(C(=O)O)c3)cc2c1	nt	nt	nt	nt	12µM*	0.05µM*	0.016µM*
COc1ccccc1-c1cc(C(=O)NCC2CCCCC2)c2cnn(C)c2n1	nt	nt	-17%	-2%	nt	nt	nt
C[C@H](C(=O)N1CCOCC1)C1CC[C@@]2(C)Cc3sc(-c4ccccc4)nc3[C@@H](C)[C@@H]2[C@H]1O (stereo partly drawn)	14µM*	-2%	?	?	6.2µM*	?	3.5µM*
COC(=O)[C@@H]1Cc2ncn(Cc3ccc(OC)cc3)c2CN1CCCc1ccccc1	i	-25%[70.6 µM]	?	?	nt	nt	nt
COc1ccc(-c2cc(N3CCCC(NC(=O)c4cc(OC)c(OC)c(OC)c4)C3)n[nH]2)cc1 (stereo not drawn)	6.3µM*	-4%	?	?	30%	16%	5.6µM*
O=C(O)c1cccc2c1CCN2C(=O)c1ccccc1	2.5µM*	-28%	-7%	-26%	15%	?	3.9µM*
CCCCOc1nc(N)c2[nH]c(=O)n(CCCN(CCCN3CCOCC3)Cc3cccc(CC(=O)OC)c3)c2n1	nt	nt	nt	nt	12%	7%	4%
Cc1c(CN2CCOc3c(O)cc(-c4nc5ccccc5s4)cc3C2)cnn1C	nt	nt	nt	nt	13%	9%	-5%
COc1ccc2nc(-c3cccc(C(C)=O)c3)sc2c1	nt	nt	nt	nt	12µM*	?	1.2µM*
Fc1ccc(-n2ncc3c(N4CCCCC4)nc(NN4CCOCC4)nc32)cc1	nt	nt	nt	nt	11%	8%	3%
Fc1cccc(Nc2nc(-c3ccccc3)no2)c1	3.2µM*	?	?	?	22%	19%	7µM*
NS(=O)(=O)c1cccc(N=Cc2c(O)[nH]c3ccccc23)c1	nt	nt	nt	nt	15%	8%	-12%
Cc1cccc(N2CCN(C(=O)CSCc3ccc(F)cc3)CC2)c1C	nt	nt	nt	nt	12%	9%	-8%
Cn1ccc2c(C(=O)NCc3cccnc3)nc(-c3ccncc3)cc21	?	2%[70.6 µM]	?	?	nt	nt	nt
SMILES	FLuc inh-1	NPR1 antag	3T3 cytotox	HEK cytotox	FLuc SDR no ATP	FLuc SDR ATP	FLuc inh-2
CCOc1ccc(C(=O)N2CCCN(c3cc(-c4ccc(OC)cc4)[nH]n3)CC2)cc1OCC	i	-6%	-2%	?	nt	nt	nt
O=C(NCc1ccccc1)c1cn2cc(-c3ccc(C(F)(F)F)cc3)sc2n1	nt	nt	-16%	-7%	nt	nt	nt
CN(C)[C@@H]1CN(Cc2ccsc2)CC[C@@H]1CNC(=O)C1CC1	i	5%	i	-2%	nt	nt	nt
COc1cccc(-c2cccc(C(=O)N3CCN(C(=O)C4CC4)CC3)c2)c1	nt	nt	-27%	?	nt	nt	nt
Cc1ccc(-n2ncc3c(N4CCCC(C)C4)ncnc32)c(C)c1 (stereo not drawn)	nt	nt	nt	nt	29%	20%	11µM*
COc1ccccc1CNC[C@H]1O[C@H](Cc2cc(CN(C)C)on2)CC[C@@H]1O	i	-3%[70.6 µM]	-18%[174 µM]	-26%[172 µM]	nt	nt	nt
CCOC(=O)C1(Cc2cccc(Cl)c2)CCCN(Cc2cnn(C)c2)C1 (stereo not drawn)	i	4%	-30%	?	nt	nt	nt
CC(C)NC(=O)c1ccc(-c2nnc3ccc(NC(=O)C4CCC4)cn23)cc1	i	-1%	-13%	?	nt	nt	nt
CC(CCn1cccn1)NC(=O)c1csc2nc(-c3ccc(C(F)(F)F)cc3)cn12 (stereo not drawn)	13µM*	-27%	?	?	17%	12%	9.9µM*
CC(=O)c1ccc(NC(=O)CCc2c(C)nc3cc(-c4ccc(Cl)cc4)nn3c2C)cc1	nt	nt	nt	nt	19%	?	?
CC(=O)N1CCN(C(=O)C2CCc3nnc(C4CCN([S+](C)(=O)[O-])CC4)n32)CC1 (stereo not drawn)	nt	nt	-18%	-15%	nt	nt	nt
COc1ccc(-c2cc3c(cn2)CN(Cc2cccnc2)CCN3)cc1OC	5.6µM*	2%[70.6 µM]	-27%[138 µM]	?	?	17%[49.3 µM]	14µM*
COc1ccc(C(=O)N2CC3(Cc4ccccc4N([S+](C)(=O)[O-])C3)C2)cc1	i	-2%	-28%	?	nt	nt	nt
COc1ccc(CC(=O)NC2CCN(CCn3nc4n(c3=O)CCCC4)C2)cc1 (stereo not drawn)	nt	nt	-19%	-1%	nt	nt	nt
Cc1cccc(-n2ncc3c(N4CCCC(C)C4)ncnc32)c1 (stereo not drawn)	nt	nt	nt	nt	3.9µM*	?	0.7µM*
